Experimental data from the supplement of paper PMC10849652.
Of roughly 7,900 targets only a part is listed; those with a hit were picked by preference. About 0.6% of all pairs of compound and target were hits.

How the values were obtained:
Assay in all cases: log2 fold change, soluble protein after heating vs DMSO (PISA); higher = thermal stabilisation; K562 cells, 10 uM, 30 min; active = over 0.2 and 3.5 SD of the protein, either way, in both replicates (recomputed)
[1] = compound: C1=CC=C(C=C1)[C@H](COC2=CC3=C(C=C2)NC(=O)N3)NC(=O)C4=CC=CN(C4=O)CC5=CC(=C(C=C5)F)F
In short: (§1)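 Thermal stability values are relative to control samples and come from duplicates. They are expressed as log2 fold changes. For measurement, K562 cells (2×10^6 cells/mL) received 10 μM compound for 30 min, and aliquots were heated for 3 min over 48°C-58°C, pooled, and extracted at 4°C in PBS with 0.5% NP-40. Soluble protein, the supernatant after 21,000xg for 90 min, was quantified by TMTpro 16plex LC-MS/MS with equalised channel sums.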

[2] = compound: CC1=C(SC2=C1C(=N[C@H](C3=NN=C(N32)C)CC(=O)N)C4=CC=C(C=C4)Cl)C
In short: as §1

[3] = compound: CC1=C2C(=CC=C1)N=C(N(C2=O)C3=CC=CC=C3C)CN4C=NC5=C(N=CN=C54)N
In short: as §1

[4] = compound: Cc1sc2c(c1C)C(c1ccc(Cl)cc1)=N[C@@H](CC(=O)OC(C)(C)C)c1nnc(C)n1-2
In short: as §1

[5] = compound: c1ccc([C@@H]2C[C@H]2NC2CCNCC2)cc1
In short: as §1

Measured: log2 fold change

NAT14 (UniProt Q8WUY8)
Chain of UniProt Q8WUY8 (Q8WUY8 whole entry, looked up): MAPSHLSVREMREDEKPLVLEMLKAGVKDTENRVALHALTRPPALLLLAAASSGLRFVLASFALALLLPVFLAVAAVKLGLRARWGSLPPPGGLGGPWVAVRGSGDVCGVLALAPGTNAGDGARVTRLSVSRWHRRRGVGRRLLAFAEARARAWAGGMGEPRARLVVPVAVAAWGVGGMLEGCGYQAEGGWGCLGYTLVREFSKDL
inactive: [1] -0.059 | [2] 0.055 | [3] -0.087 | [4] 0.043 | [5] -0.047

MSANTD2 (UniProt Q6P1R3)
inactive: [3] 0.06 | [4] 0.028

MRPS35 (UniProt P82673)
inactive: [1] -0.011 | [2] -0.03 | [3] -0.033 | [4] 0.143 | [5] -0.004

NAGPA (UniProt Q9UK23)
Chain of UniProt Q9UK23 (Q9UK23 whole entry, looked up): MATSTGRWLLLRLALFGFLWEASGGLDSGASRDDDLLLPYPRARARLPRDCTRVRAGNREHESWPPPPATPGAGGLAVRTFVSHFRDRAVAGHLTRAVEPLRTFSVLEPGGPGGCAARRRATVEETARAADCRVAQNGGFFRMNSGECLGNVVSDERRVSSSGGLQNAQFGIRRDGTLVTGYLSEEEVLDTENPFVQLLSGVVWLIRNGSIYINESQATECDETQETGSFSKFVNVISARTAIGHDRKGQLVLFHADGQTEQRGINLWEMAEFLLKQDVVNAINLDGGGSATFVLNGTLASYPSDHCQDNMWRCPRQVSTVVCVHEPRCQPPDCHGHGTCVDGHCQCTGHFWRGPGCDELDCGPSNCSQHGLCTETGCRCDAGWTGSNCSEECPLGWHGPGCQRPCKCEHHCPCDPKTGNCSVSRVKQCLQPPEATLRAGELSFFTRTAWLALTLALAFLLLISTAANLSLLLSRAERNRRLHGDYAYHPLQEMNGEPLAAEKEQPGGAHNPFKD
inactive: [1] 0.179 | [2] -0.048 | [4] -0.004 | [5] 0.061

OGFOD1 (UniProt Q8N543)
inactive: [1] -0.02 | [2] 0.047 | [3] 0.041 | [4] -0.015 | [5] -0.007

NUDT16 (UniProt Q96DE0)
inactive: [1] 0.029 | [2] 0.085 | [3] -0.045 | [4] -0.075 | [5] -0.006

NA, A0A1W2PSA9
inactive: [2] -0.046 | [4] 0.006 | [5] 0.104

NA, A0A2R8Y3M9
inactive: [1] -0.093 | [2] -0.069 | [5] 0.161

MPHOSPH8 isoform 2 (UniProt Q99549)
Chain of UniProt Q99549 (Q99549 whole entry, looked up): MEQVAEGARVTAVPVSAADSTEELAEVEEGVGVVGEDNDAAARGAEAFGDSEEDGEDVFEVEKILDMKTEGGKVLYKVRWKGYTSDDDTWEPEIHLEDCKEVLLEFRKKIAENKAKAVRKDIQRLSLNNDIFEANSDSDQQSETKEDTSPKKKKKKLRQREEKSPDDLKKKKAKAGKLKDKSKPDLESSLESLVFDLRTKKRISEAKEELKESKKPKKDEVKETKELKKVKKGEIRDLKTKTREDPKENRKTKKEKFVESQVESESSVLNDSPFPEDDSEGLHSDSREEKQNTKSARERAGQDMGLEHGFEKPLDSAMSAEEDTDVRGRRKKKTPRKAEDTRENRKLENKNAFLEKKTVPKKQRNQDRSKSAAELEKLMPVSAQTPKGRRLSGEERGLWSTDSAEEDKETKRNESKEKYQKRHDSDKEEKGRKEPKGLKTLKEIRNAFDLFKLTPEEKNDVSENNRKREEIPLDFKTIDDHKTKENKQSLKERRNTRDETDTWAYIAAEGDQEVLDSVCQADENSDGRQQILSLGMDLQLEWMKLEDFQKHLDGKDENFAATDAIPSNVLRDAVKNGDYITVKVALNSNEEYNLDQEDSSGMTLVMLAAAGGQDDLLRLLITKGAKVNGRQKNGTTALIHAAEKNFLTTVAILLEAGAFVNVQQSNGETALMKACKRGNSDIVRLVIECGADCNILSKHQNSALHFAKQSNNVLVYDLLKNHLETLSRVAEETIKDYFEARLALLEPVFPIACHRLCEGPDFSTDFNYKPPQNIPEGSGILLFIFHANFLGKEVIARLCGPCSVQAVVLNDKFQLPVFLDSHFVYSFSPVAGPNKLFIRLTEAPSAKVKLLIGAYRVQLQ
inactive: [2] -0.064 | [3] -0.009 | [4] 0.089 | [5] 0.061

NIPSNAP3B (UniProt Q9BS92)
inactive: [1] 0.045 | [2] -0.031 | [3] 0.017 | [4] -0.021 | [5] 0.099

NUDT6 (UniProt P53370)
Chain of UniProt P53370 (P53370 whole entry, looked up): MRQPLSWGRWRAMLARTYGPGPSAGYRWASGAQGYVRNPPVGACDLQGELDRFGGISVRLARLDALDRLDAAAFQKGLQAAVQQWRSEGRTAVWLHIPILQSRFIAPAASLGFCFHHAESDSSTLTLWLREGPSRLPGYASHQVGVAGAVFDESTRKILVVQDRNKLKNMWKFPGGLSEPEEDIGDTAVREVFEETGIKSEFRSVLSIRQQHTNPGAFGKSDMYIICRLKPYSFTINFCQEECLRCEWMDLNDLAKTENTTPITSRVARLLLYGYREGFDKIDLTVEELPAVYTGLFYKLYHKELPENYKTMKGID
inactive: [2] 0.073 | [3] 0.34 | [4] -0.023 | [5] -0.212

MRPL47 (UniProt Q9HD33)
inactive: [1] 0.042 | [2] -0.108 | [3] -0.131 | [4] 0.087 | [5] -0.01

OXR1 isoform 2 (UniProt Q8N573)
Chain of UniProt Q8N573 (Q8N573 whole entry, looked up): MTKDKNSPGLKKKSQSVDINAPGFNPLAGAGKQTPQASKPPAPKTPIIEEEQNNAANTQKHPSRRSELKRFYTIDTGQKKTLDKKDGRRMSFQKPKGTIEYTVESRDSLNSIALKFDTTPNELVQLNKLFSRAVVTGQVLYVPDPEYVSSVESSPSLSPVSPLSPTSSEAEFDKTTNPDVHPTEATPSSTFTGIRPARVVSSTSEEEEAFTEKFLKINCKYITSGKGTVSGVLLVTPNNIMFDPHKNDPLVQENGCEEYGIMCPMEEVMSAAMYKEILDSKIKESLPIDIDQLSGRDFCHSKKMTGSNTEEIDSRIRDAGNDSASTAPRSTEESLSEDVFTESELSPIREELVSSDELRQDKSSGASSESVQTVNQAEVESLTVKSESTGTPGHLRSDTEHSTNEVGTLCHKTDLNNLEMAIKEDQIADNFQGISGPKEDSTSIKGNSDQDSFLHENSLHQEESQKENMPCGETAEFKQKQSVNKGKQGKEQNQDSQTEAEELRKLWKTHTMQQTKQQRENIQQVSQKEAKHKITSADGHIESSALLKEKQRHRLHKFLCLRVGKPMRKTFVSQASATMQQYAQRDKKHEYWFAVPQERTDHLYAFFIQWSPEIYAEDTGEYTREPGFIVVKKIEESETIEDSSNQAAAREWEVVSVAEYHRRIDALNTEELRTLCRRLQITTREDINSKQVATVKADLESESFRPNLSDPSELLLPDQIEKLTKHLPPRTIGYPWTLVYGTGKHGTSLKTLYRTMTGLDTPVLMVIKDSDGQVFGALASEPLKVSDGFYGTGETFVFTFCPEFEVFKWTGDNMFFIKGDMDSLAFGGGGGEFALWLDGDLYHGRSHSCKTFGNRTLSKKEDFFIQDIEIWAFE
inactive: [2] 0.126 | [3] 0.025 | [4] -0.035 | [5] -0.101

NUMBL (UniProt Q9Y6R0)
inactive: [1] -0.058 | [2] -0.084 | [3] 0.009 | [5] -0.009

MON1A (UniProt Q86VX9)
inactive: [1] 0.1 | [4] -0.071

NEK3 (UniProt P51956)
inactive: [2] 0.204 | [3] 0.053 | [4] -0.032 | [5] -0.094

OGFR (UniProt Q9NZT2)
inactive: [1] -0.016 | [2] -0.057 | [3] 0.016 | [4] 0.095 | [5] -0.046

MLH1 (UniProt P40692)
inactive: [1] 0.192 | [2] 0.007 | [4] -0.109 | [5] -0.065

MTHFD1, A0A384N5Y3
inactive: [1] -0.063 | [2] 0.138 | [3] -0.022 | [4] -0.002 | [5] -0.113

NFYC (UniProt Q13952)
inactive: [1] 0.002 | [2] 0.063 | [3] 0.036 | [4] 0.014 | [5] -0.014

NDUFA7 (UniProt M0R0N0)
inactive: [1] -0.091 | [3] 0.23

OPHN1 (UniProt O60890)
Chain of UniProt O60890 (O60890 whole entry, looked up): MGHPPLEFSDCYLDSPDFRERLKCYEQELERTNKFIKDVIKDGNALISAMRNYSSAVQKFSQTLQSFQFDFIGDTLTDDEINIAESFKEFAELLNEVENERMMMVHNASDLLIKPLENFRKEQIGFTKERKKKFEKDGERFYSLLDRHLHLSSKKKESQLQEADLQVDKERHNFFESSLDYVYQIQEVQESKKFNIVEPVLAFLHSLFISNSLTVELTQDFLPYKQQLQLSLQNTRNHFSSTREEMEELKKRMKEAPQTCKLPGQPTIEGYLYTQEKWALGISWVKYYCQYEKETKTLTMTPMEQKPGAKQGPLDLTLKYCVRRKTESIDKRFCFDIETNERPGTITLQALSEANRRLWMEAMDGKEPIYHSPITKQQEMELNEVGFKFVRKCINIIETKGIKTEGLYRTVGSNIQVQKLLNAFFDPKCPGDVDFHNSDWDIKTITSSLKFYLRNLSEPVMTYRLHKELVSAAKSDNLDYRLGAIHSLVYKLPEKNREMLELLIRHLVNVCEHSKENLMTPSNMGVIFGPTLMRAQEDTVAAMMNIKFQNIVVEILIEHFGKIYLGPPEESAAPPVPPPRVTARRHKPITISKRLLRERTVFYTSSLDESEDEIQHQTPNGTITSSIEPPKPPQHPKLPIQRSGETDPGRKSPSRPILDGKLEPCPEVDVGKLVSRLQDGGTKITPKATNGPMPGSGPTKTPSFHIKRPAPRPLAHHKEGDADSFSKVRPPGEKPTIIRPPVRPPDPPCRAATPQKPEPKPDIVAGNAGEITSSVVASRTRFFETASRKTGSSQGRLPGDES
inactive: [1] -0.209 | [2] 0.033 | [4] 0.008 | [5] 0.07

NOLC1 isoform 3 (UniProt Q14978)
inactive: [2] 0.007 | [5] -0.021

NELFCD (UniProt Q8IXH7)
Chain of UniProt Q8IXH7 (Q8IXH7 whole entry, looked up): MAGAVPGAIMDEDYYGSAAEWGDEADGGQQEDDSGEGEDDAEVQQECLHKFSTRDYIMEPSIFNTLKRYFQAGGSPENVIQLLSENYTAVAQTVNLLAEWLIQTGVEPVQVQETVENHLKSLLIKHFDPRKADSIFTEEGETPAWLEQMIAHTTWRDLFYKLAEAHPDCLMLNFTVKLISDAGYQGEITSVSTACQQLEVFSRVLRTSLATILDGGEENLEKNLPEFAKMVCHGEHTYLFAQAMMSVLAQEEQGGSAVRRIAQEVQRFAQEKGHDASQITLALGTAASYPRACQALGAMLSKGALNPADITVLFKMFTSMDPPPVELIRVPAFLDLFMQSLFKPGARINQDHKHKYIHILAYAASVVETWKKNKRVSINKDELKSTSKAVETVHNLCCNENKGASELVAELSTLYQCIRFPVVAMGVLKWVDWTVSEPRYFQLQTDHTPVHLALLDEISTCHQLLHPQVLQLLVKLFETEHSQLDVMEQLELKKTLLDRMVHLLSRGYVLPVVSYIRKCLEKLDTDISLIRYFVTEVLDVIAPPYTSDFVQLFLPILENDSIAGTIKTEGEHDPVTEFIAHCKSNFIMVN
inactive: [1] -0.022 | [2] 0.155 | [3] 0.214 | [5] 0.034

MYO19 (UniProt Q96H55)
inactive: [1] -0.07 | [2] 0.016 | [3] 0.146 | [5] 0.088

NECTIN2 isoform 2 (UniProt Q92692)
inactive: [1] 0.179 | [3] -0.03

OSBPL2 (UniProt Q9H1P3)
inactive: [2] -0.583 | [5] -0.09

NUP98 (UniProt P52948)
inactive: [1] -0.041 | [2] 0.032 | [3] 0.071 | [4] -0.005 | [5] -0.011

MITF (UniProt O75030)
inactive: [3] -0.059

NUDT7 (UniProt P0C024)
inactive: [1] -0.077 | [4] -0.047

MOB2 isoform 3 (UniProt Q70IA6)
inactive: [1] -0.015 | [2] 0.129 | [4] 0.067 | [5] -0.096

MRM2 (UniProt Q9UI43)
inactive: [2] 0.021 | [3] 0.071 | [4] 0 | [5] -0.052

OSBPL3 (UniProt Q9H4L5)
Chain of UniProt Q9H4L5 (Q9H4L5 whole entry, looked up): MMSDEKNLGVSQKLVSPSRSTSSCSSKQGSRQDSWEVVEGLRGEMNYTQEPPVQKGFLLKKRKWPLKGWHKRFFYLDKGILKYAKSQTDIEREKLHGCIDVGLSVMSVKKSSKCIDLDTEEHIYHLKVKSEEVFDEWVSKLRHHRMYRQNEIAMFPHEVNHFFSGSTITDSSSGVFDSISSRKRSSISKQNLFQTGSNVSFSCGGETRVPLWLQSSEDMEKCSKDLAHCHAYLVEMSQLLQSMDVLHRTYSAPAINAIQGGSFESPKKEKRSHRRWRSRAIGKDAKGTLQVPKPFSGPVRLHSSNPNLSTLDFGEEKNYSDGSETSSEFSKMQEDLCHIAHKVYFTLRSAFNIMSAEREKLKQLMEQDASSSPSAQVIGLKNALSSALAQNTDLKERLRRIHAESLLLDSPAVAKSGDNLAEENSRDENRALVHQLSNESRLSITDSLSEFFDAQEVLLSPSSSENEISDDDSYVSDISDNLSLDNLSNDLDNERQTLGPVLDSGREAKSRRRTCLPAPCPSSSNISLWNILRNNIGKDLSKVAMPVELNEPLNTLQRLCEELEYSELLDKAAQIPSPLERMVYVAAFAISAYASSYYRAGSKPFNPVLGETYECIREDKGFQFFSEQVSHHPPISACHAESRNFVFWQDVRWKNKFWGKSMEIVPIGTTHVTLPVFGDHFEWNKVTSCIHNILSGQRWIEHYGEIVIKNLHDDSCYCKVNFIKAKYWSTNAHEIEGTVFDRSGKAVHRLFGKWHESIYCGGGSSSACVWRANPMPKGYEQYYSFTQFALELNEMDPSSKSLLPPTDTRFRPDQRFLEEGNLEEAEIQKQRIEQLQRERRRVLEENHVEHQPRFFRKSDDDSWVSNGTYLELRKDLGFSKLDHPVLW
inactive: [2] -0.077 | [3] -0.035 | [4] 0.292 | [5] 0.14
